# Data from PubChem BioAssay (Tox21).
# Inconclusive results are not listed. A call without a number means that no potency is given here. Active and inactive are the calls of the source. Calls come from the whole dose curve; as a rule, active = well fitted inhibition curve with a large enough effect in the signal ratio in the repeat runs (not every such curve was filed as active); inconclusive = weak or mixed curves, or effect the other way; inactive = flat fitted curve, though single readings scatter; the % refers to the signal ratio. Bridge positions count the residues as written; N and C are the ends. Square brackets hold non-standard residues; d marks the D form. Peptide text beside a SMILES is read from it. hArg = N=C(N)NCCCC[C@H](N)C(=O)O; Mpa = O=C(O)CCS
# Assay: cAMP Responsive Elements (CRE) small molecule antagonists, cell-based qHTS assay (AID 1963591)
# Details: CRE-bla HEK293T, beta-lactamase FRET ratio; series mostly up to 92.4 µM
# From the text: U.S. Tox21 Program National Center for Advancing Translational Sciences [NCATS] Division of Preclinical Innovation [DPI] U.S. Environmental Protection Agency [EPA] National Institutes of Environmental Health Sciences [NIEHS] National Toxicology Program [NTP] U.S. Food and Drug Administration [FDA] Tox21 Assay Overview: CREB (cyclic-AMP Responsive Element Binding Protein) is a cellular transcription factor. It binds to certain DNA sequences called cAMP Responsive Elements (CRE) and regulates the transcription of the genes. […] This cell line can be used to find agonists/antagonists of the cyclic AMP signaling pathway. The activation of the report gene under culture conditions can be detected by fluorescence intensity. This cell line has been used to screen the Tox21 10K compound library to […].
# Tox21 Assay Protocol Summary: CRE-bla Hek 293T cells were suspended in assay medium (DMEM containing 10% dialyzed FBS, 0.1 mM NEAA, 1 mM sodium pyruvate and 25 mM HEPES) and dispensed at 2,000 cells/4 uL /well into 1536-well black wall/clear bottom plates using a Multidrop Combi (ThermoFisher Scientific, Waltham, MA) dispenser. After the assay plates were incubated at 37 C/5% CO2 for 18 hrs, 23 nL of compounds dissolved in DMSO, positive controls or DMSO only was transferred to the assay plate by a pintool workstation (Kalypsys, San Diego, CA), followed by addition of 1 […] uL of 1.25uM NKH477 (0.25 uM as final concentration) in assay medium using a Flying Reagent Dispenser (Aurora Discovery, San Diego, CA). The plates were incubated at 37 C and 5% CO2 for 3 hrs. Then 1 uL of LiveBLAzer B/G FRET substrate (Invitrogen, Carlsbad, CA) was added to each well using Bioraptr Flying Reagent Dispenser (FRD, Aurora Discovery, San Diego, CA). The plates were incubated at room temperature for 2 h.
Compound,Potency,"activity change, negative = inhibition"
O=C(O)c1cc(C(=O)O)cc(C(=O)O)c1,inactive,–
N#CCCOCCOCCC#N,inactive,–
C/C=C(\C)C(C)=O,inactive,–
CC(C)C(=O)OCCc1ccccc1,inactive,–
CC(=O)c1ccccc1[N+](=O)[O-],inactive,–
NCc1ccccc1,inactive,–
CN(C)CC[C@@H](c1ccc(Cl)cc1)c1ccccn1,inactive,–
CC1=CC(=O)CCC1,inactive,–
c1cnc(N2CCN(Cc3ccc4c(c3)OCO4)CC2)nc1,inactive,–
NC1=NCC2c3ccccc3Cc3ccccc3N12 (stereo not given),inactive,–
CCCCCCCCCCC1CO1 (stereo not given),inactive,–
NCCCC(N)(C(=O)O)C(F)F (stereo not given),inactive,–
O=C1CCc2ccc(OCCCCN3CCN(c4cccc(Cl)c4Cl)CC3)cc2N1,inactive,–
N#CCCOCCC#N,inactive,–
CC(C)CCOC(=O)/C=C/c1ccccc1,inactive,–
CN1CCN2c3ccccc3Cc3ccccc3C2C1 (stereo not given),inactive,–
CCN1CCN(C(=O)N[C@@H](C(=O)N[C@@H]2C(=O)N3C(C(=O)O)=C(CSc4nnnn4C)CS[C@H]23)c2ccc(O)cc2)C(=O)C1=O,inactive,–
O=P(c1ccccc1)(c1ccccc1)c1ccccc1,inactive,–
Cn1ccc2cc3c(cc21)CCN3C(=O)Nc1cccnc1,–,0.0268% [at 18.9 µM] (inactive)
COC(C)(C)OC,inactive,–

Compound,Potency,"activity change, negative = inhibition"
CC/C=C/CCCCCCCCCCOC(C)=O,inactive,–
OCCCS,inactive,–
Clc1ccc(C(Cn2ccnc2)OCc2ccc(Sc3ccccc3)cc2)c(Cl)c1 (stereo not given),inactive,–
C[C@H]1[C@H](NC(=O)/C(=N/OC(C)(C)C(=O)O)c2csc(N)n2)C(=O)N1S(=O)(=O)O (stereo in doubt),inactive,–
CCCOc1ccc2nc(NC(=O)OC)[nH]c2c1,inactive,–
CCOCC(C)O (stereo not given),inactive,–
[O-][N+](=Nc1ccccc1)c1ccccc1,inactive,–
CCCC(=O)OC(C)(C)Cc1ccccc1,inactive,–
O=C1CCCCC1C1CCCCC1 (stereo not given),inactive,–
CCNC(=O)NCc1cccc(Cl)c1,inactive,–
NCCCC(O)(P(=O)(O)O)P(=O)(O)O,inactive,–
N#Cc1ccccc1O,inactive,–
CCCCCCCCCCCCOC(C)=O,inactive,–
CC1=NN(c2ccc(S(=O)(=O)O)cc2)C(=O)C1N=Nc1ccccc1 (stereo not given),inactive,–
O=C(O)/C=C/c1ccc(O)c(O)c1,inactive,–
CN1CCC(=C2c3ccccc3CCc3cccnc32)CC1,inactive,–
CCOc1ccccc1OCC1CNCCO1 (stereo not given),inactive,–
COc1nc(N)nc2c1ncn2[C@@H]1O[C@H](CO)[C@@H](O)[C@@H]1O,inactive,–
NC(=O)[C@@H]1CSSCCC(=O)N[C@@H](CCCCN=C(N)N)C(=O)NCC(=O)N[C@@H](CC(=O)O)C(=O)N[C@@H](Cc2c[nH]c3ccccc23)C(=O)N2CCC[C@H]2C(=O)N1 ([Mpa][hArg]GDWPC-NH2; disulfide 1-7),inactive,–
CN1C[C@H]2c3ccccc3Oc3ccc(Cl)cc3[C@@H]2C1,inactive,–
